These results are taken from PubChem BioAssay (NCI).

About 83,000 compounds went through this panel and 20% of them were active in at least one assay; those are over-represented in the sample as a whole.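 The test compound was applied at a single concentration to cells in 96-well plates for 48 hours, and percent growth was recorded.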 Calls of active or inactive are those of the source. The calls were made as follows: active = growth percent below 10; inactive = the rest.

This test deals with HL-60(TB) leukemia. Kind of test: NCI-60 one-dose screen, 48 h (100 = growth as untreated, 0 = no growth, -100 = all killed). As to conditions: 10 µM unless noted.
Take `COc1ccccc1N=Nc1c(O)ccc2cc(S(=O)(=O)O)ccc12`: the growth is 106% (inactive). Then `CCOC(=O)c1sc(-c2ccc(OS(=O)(=O)c3ccc(C(C)(C)C)cc3)c(C=O)c2)nc1C`, with 21.3% (inactive).

As for `CCC(C)(C)c1cc(O)c(C(C)(C)CC)cc1O`, the growth is -9.67% (active). On to `COc1cc(/C=C/C(=O)c2ccc(Cl)cc2)ccc1OS(=O)(=O)c1ccc(C)cc1`, for which the growth is 75.2% (inactive). Under `N#Cc1c[nH]n2ccnc12` stands 123% (inactive); under `O=S(=O)(NCCNc1nccc(-c2c(-c3cccc(F)c3)nc3occn23)n1)c1ccc(C(F)(F)F)cc1`, 106% (inactive); under `COC(=O)c1nc(-c2ccccc2)oc1S(=O)(=O)n1nc(-c2ccccc2)cc1N`, 58.9% (inactive). Consider `CN1CCN(CCOc2ccc(-c3cnc4c(-c5cccc(F)c5F)cnn4c3)cc2)CC1`, for which the growth is -49.9% (active). For `CC(C)=CCc1cc(O)c(O)c2oc3cc(O)cc(O)c3c(=O)c12`, the growth was 103% (inactive). Then `Cc1cc(C)c2c(n1)sc1c(Nc3ccc(Cl)cc3)ncnc12`, with -19.1% (active); and `O=C1Nc2ccc(F)cc2C12Nc1cc(Cl)ccc1S2` (stereo not given), with 65.5% (inactive); and `CCCCCCCC(=O)SCC/C=C/[C@@H]1CC(=O)NCc2nc(cs2)C2=N[C@@](C)(CS2)C(=O)N[C@@H](C(C)C)C(=O)N1`, with 8.7% (active). Under `CCN(CC)CCCNCCCNc1cc(OC)cc2cccnc12` stands -3.42% (active); under `CCN1/C(=C/C=C/C=C/c2sc3ccccc3[n+]2CC)Sc2ccccc21`, -58.4% (active); under `CN1CCN(c2ccc(NC3=C(Cl)C(=O)c4ncccc4C3=O)cc2C#N)CC1`, -26.3% (active).
